Legend:
Assay in all cases: DAPPL (digital affinity profiling via proximity ligation, sequencing); 10 mM Tris-HCl pH 7.5, 50 mM NaCl, 1 mM DTT, 4% glycerol, room temperature, 30 min; GST-TFs on glutathione beads, 16-mer random dsDNA library, 0.1% formaldehyde crosslink after washing; high values mean tight binding
FLI1 = molecular target: T1, FLI1 (Homo sapiens, UniProt Q01543 1-452); conditions: protein: recombinant; tags: N-terminal GST; dsDNA, one strand shown
T1 sequence: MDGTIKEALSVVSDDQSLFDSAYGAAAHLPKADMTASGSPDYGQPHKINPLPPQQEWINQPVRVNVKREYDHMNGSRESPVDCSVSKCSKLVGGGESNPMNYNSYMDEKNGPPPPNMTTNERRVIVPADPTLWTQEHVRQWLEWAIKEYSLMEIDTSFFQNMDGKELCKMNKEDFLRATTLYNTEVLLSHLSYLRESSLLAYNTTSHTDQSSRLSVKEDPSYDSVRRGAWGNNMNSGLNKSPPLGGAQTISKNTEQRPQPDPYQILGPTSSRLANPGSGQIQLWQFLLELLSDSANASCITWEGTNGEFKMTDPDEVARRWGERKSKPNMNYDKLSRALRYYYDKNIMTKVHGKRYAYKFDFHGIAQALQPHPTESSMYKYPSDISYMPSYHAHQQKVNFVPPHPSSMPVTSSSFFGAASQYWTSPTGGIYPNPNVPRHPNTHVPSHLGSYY
Procedure, shortened: (§1)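 Binding signal is defined as a hexamer's read frequency for one factor over its frequency for the tag-only sample. To obtain reads, GST-fused human transcription factors were expressed in yeast, captured on glutathione beads, barcoded with DNA and pooled with that sample. Pools met 200 nmole of a 16-mer random double-stranded DNA library in Tris/NaCl/DTT/glycerol buffer for 30 min at room temperature before washing, 0.1% formaldehyde crosslinking, proximity ligation (BsaI/T4 ligase, 1 h, 37 °C), PCR and Illumina NextSeq500 sequencing.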

ELK1 = molecular target: T2, ELK1 (Homo sapiens, UniProt P19419 1-428); conditions: protein: recombinant; tags: N-terminal GST; dsDNA, one strand shown
T2 sequence: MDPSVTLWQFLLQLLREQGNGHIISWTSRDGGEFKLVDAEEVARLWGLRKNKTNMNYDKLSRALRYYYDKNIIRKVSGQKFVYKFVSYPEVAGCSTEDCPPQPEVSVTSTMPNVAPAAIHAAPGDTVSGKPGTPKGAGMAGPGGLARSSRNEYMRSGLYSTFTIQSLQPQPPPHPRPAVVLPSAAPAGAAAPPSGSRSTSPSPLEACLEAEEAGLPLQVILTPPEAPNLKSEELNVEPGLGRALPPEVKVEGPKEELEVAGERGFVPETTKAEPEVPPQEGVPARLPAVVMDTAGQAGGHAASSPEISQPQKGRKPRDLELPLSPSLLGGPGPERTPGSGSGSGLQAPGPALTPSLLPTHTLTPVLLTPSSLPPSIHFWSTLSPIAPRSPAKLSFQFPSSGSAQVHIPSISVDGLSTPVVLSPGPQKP
Procedure, shortened: as §1

GABPA = molecular target: T3, GABPA (Homo sapiens, UniProt Q06546 1-454); conditions: protein: recombinant; tags: N-terminal GST; dsDNA, one strand shown
T3 sequence: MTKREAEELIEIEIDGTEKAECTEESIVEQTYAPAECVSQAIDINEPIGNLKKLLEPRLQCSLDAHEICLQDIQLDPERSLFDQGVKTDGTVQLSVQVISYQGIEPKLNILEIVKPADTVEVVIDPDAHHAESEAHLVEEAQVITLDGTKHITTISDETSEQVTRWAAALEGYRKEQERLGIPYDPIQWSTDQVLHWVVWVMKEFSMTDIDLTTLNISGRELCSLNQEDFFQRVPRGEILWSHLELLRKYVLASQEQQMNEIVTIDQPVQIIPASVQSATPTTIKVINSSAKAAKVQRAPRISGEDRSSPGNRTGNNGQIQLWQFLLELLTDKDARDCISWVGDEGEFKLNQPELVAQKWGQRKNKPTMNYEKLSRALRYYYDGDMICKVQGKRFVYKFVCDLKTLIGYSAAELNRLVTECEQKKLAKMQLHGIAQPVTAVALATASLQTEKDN
Procedure, shortened: as §1

ERG = molecular target: T4, ERG (Homo sapiens, UniProt P11308 1-479); conditions: protein: recombinant; tags: N-terminal GST; dsDNA, one strand shown
T4 sequence: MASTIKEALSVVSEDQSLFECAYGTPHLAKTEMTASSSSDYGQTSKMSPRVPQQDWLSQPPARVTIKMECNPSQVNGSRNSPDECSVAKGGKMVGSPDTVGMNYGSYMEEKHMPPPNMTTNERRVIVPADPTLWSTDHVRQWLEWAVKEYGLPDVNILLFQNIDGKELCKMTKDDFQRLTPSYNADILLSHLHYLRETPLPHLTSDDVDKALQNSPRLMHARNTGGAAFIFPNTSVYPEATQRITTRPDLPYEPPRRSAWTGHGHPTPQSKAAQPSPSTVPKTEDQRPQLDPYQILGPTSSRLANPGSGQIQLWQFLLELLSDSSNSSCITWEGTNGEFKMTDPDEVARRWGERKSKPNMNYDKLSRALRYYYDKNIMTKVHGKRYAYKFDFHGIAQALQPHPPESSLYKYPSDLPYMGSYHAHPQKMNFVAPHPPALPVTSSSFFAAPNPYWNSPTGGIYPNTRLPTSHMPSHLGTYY
Procedure, shortened: as §1

ELF1 = ELF1 (Homo sapiens, UniProt P32519 1-619); conditions: protein: recombinant; tags: N-terminal GST; dsDNA, one strand shown
ELF1, sequence (P32519 whole entry): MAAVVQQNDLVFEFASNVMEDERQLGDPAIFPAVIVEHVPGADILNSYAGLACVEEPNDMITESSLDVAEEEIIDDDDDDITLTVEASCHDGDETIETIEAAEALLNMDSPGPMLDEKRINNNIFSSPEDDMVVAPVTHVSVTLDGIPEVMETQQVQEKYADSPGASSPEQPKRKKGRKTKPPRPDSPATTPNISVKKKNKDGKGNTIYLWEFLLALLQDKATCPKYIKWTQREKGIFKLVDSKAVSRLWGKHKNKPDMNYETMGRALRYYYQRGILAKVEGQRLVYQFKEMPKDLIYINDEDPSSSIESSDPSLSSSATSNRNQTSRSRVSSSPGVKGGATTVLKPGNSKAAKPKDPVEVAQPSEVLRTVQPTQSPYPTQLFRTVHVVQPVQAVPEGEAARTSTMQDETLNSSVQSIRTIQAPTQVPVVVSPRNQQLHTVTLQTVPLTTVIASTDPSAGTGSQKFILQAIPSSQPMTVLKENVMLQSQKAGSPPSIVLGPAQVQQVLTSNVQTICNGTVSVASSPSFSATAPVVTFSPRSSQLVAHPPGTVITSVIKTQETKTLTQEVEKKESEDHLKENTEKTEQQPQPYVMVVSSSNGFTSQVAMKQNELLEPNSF
Procedure, shortened: as §1

EHF = molecular target: T5, EHF (Homo sapiens, UniProt Q9NZC4 1-300); conditions: protein: recombinant; tags: N-terminal GST; dsDNA, one strand shown
T5 sequence: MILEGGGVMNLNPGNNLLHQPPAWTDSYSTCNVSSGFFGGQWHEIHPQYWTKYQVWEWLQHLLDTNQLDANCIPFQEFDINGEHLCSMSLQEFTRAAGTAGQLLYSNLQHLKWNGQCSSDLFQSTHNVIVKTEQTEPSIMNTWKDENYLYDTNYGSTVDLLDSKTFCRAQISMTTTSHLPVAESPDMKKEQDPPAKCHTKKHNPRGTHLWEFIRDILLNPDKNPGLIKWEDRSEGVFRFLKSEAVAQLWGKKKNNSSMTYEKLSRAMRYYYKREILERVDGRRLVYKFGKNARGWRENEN
Procedure, shortened: as §1

SPI1 = SPI1 (Homo sapiens, UniProt P17947 1-270); conditions: protein: recombinant; tags: N-terminal GST; dsDNA, one strand shown
Procedure, shortened: as §1

SPIB = SPIB (Homo sapiens, UniProt Q01892 1-262); conditions: protein: recombinant; tags: N-terminal GST; dsDNA, one strand shown
SPIB, sequence (Q01892 whole entry): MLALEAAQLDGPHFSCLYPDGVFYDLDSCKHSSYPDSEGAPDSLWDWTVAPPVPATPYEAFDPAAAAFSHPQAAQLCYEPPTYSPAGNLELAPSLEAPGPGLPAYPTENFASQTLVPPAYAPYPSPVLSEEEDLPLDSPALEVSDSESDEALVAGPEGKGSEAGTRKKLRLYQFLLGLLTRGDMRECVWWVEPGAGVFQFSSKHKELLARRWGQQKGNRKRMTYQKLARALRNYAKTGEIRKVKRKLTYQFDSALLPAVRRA
Procedure, shortened: as §1

ELK3 = molecular target: T6, ELK3 (Homo sapiens, UniProt P41970 1-407); conditions: protein: recombinant; tags: N-terminal GST; dsDNA, one strand shown
T6 sequence: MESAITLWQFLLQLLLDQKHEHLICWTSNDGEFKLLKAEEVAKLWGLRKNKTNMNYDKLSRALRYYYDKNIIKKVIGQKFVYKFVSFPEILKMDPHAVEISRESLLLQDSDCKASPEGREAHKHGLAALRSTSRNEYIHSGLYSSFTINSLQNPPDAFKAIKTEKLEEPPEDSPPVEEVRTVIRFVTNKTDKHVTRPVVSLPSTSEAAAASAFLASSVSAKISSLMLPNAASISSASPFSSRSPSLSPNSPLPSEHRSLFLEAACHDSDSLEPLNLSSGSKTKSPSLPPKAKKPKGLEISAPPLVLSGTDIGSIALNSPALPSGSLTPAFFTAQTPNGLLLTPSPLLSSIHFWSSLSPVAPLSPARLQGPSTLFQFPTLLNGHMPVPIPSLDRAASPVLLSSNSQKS
Procedure, shortened: as §1

FEV = molecular target: T7, FEV (Homo sapiens, UniProt Q99581 1-238); conditions: protein: recombinant; tags: N-terminal GST; dsDNA, one strand shown
T7 sequence: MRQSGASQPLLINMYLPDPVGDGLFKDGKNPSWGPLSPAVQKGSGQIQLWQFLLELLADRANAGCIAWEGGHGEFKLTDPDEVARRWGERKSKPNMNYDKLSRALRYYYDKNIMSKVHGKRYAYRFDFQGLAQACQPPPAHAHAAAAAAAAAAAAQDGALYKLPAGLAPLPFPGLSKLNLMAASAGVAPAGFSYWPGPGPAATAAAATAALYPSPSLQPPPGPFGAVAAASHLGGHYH
Procedure, shortened: as §1

ETV5 = ETV5 (Homo sapiens, UniProt P41161 1-510); conditions: protein: recombinant; tags: N-terminal GST; dsDNA, one strand shown
ETV5, sequence (P41161 whole entry): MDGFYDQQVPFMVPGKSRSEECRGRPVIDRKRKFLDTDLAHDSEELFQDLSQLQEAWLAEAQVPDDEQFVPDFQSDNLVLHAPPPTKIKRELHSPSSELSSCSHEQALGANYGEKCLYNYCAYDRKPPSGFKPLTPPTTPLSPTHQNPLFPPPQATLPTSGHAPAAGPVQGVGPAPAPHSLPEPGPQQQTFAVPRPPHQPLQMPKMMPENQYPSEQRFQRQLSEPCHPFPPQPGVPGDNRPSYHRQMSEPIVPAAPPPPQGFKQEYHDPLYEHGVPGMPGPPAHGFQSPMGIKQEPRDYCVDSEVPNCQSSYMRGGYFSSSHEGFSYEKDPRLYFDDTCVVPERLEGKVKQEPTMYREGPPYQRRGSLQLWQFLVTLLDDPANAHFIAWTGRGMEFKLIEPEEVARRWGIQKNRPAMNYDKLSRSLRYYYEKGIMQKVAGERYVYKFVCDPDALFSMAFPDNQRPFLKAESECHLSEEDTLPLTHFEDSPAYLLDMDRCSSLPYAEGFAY
Procedure, shortened: as §1

HSF1 = HSF1 (Homo sapiens, UniProt Q00613 1-529); conditions: protein: recombinant; tags: N-terminal GST; chain copies: 3; dsDNA, one strand shown
HSF1, sequence (Q00613 whole entry): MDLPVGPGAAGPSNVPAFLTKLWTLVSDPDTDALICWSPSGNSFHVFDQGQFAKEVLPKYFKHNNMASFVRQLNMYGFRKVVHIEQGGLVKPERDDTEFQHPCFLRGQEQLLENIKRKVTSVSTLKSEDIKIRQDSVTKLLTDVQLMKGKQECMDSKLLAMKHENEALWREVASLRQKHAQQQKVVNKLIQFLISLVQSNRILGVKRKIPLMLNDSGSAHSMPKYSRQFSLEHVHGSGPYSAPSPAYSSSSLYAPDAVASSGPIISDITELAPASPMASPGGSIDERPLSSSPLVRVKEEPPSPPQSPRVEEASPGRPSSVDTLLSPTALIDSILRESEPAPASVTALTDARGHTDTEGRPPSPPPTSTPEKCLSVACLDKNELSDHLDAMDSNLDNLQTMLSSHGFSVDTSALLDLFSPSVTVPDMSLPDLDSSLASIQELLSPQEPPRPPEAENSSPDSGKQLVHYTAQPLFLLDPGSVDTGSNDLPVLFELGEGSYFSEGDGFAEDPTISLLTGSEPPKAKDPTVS
Procedure, shortened: as §1

SPIC = molecular target: T8, SPIC (Homo sapiens, UniProt Q8N5J4 1-248); conditions: protein: recombinant; tags: N-terminal GST; dsDNA, one strand shown
T8 sequence: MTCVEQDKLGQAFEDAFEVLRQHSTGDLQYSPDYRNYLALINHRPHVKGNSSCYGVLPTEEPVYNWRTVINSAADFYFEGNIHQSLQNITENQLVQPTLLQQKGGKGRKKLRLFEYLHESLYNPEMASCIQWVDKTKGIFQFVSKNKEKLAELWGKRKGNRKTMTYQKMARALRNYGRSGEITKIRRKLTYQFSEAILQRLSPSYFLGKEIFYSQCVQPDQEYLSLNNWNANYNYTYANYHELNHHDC
Procedure, shortened: as §1

ELF4 = ELF4 (Homo sapiens, UniProt Q99607 1-663); conditions: protein: recombinant; tags: N-terminal GST; dsDNA, one strand shown
ELF4, sequence (Q99607 whole entry): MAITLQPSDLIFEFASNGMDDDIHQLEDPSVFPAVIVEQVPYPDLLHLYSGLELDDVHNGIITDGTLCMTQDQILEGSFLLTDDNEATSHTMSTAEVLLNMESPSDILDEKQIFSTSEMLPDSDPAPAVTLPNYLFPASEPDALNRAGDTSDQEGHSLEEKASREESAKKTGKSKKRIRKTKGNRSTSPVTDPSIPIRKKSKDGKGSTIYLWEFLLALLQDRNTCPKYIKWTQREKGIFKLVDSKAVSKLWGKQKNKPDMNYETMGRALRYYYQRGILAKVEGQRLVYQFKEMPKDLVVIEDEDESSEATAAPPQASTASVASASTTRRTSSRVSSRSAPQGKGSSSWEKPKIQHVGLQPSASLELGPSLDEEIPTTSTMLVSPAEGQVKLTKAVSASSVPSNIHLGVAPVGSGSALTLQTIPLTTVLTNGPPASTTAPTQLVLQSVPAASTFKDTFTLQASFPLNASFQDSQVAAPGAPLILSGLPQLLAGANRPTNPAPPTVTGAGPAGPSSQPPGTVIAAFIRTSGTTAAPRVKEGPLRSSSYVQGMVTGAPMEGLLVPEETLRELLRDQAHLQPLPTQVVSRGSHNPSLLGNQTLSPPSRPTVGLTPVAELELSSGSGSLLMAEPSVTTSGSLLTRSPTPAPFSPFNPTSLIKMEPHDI
Procedure, shortened: as §1

ELK4 = molecular target: T9, ELK4 (Homo sapiens, UniProt P28324-2 1-405); conditions: protein: recombinant; tags: N-terminal GST; dsDNA, one strand shown
T9 sequence: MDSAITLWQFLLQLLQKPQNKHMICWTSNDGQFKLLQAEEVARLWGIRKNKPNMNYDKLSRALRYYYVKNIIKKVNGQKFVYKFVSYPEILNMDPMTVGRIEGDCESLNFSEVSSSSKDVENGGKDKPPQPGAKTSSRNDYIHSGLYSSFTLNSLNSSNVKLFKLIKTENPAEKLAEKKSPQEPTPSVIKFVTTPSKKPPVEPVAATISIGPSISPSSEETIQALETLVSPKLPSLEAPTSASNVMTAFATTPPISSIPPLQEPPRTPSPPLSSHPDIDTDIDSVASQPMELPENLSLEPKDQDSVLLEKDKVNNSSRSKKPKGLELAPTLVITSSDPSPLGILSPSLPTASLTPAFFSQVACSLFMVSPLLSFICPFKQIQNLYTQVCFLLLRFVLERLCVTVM
Procedure, shortened: as §1

ETV2 = molecular target: T10, ETV2 (Homo sapiens, UniProt O00321 1-342); conditions: protein: recombinant; tags: N-terminal GST; dsDNA, one strand shown
T10 sequence: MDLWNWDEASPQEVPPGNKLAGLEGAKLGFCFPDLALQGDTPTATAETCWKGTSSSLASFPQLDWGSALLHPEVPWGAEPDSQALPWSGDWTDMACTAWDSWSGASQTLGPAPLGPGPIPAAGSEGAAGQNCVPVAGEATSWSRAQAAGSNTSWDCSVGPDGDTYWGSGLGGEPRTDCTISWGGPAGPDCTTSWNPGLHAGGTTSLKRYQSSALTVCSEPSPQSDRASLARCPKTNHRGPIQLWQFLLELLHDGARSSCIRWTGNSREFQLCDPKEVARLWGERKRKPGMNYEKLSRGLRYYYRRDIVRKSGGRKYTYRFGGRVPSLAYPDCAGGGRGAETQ
Procedure, shortened: as §1

ELF3 = molecular target: T11, ELF3 (Homo sapiens, UniProt P78545 1-371); conditions: protein: recombinant; tags: N-terminal GST; dsDNA, one strand shown
T11 sequence: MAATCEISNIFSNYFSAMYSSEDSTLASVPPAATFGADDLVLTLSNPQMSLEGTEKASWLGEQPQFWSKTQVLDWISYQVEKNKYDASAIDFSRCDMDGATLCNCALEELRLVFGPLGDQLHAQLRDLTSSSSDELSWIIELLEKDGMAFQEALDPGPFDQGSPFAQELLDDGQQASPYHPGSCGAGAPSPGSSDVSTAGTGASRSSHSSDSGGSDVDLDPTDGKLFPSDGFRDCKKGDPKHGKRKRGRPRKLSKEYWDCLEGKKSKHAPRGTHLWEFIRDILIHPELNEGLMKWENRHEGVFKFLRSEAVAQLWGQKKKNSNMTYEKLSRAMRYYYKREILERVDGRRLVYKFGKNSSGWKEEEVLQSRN
Procedure, shortened: as §1

CRX = CRX (Homo sapiens, UniProt O43186 1-299); conditions: protein: recombinant; tags: N-terminal GST; dsDNA, one strand shown
CRX, sequence (O43186 whole entry): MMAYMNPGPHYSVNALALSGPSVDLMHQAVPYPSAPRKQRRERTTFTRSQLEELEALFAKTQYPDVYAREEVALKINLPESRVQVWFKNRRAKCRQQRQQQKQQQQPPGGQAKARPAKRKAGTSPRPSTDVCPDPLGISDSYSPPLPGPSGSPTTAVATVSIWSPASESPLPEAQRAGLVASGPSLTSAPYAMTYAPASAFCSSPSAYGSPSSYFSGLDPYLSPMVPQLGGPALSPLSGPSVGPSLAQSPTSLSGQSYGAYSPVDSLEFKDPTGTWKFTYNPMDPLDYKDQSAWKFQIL
Procedure, shortened: as §1

ETV1 = ETV1 (Homo sapiens, UniProt P50549 1-477); conditions: protein: recombinant; tags: N-terminal GST; dsDNA, one strand shown
ETV1, sequence (P50549 whole entry): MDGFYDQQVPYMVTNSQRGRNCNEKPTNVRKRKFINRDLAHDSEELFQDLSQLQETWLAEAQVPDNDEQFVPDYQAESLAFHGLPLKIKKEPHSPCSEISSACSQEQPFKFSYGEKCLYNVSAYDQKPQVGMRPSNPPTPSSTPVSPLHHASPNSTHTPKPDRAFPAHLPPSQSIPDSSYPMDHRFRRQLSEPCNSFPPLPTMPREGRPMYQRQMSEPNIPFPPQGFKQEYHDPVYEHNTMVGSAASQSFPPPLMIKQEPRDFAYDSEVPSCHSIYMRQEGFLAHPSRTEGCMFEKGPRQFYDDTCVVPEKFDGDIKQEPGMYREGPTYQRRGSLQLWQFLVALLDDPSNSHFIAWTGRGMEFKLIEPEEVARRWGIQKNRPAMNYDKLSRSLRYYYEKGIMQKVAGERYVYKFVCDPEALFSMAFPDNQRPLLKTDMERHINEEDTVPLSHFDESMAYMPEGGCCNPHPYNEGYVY
Procedure, shortened: as §1

TATAGG
binding signal (FLI1): 1.14 fold enrichment (6-mer frequency, TF over GST control) | binding signal (ELK1): 1.06 fold enrichment (6-mer frequency, TF over GST control) | binding signal (GABPA): 1.19 fold enrichment (6-mer frequency, TF over GST control) | binding signal (ERG): 1.18 fold enrichment (6-mer frequency, TF over GST control) | binding signal (ELF1): 1.15 fold enrichment (6-mer frequency, TF over GST control) | binding signal (EHF): 1.28 fold enrichment (6-mer frequency, TF over GST control) | binding signal (SPI1): 1.23 fold enrichment (6-mer frequency, TF over GST control) | binding signal (SPIB): 1.27 fold enrichment (6-mer frequency, TF over GST control) | binding signal (ELK3): 1.08 fold enrichment (6-mer frequency, TF over GST control) | binding signal (FEV): 1.15 fold enrichment (6-mer frequency, TF over GST control) | binding signal (ETV5): 1.24 fold enrichment (6-mer frequency, TF over GST control) | binding signal (HSF1): 1.2 fold enrichment (6-mer frequency, TF over GST control) | binding signal (SPIC): 1.34 fold enrichment (6-mer frequency, TF over GST control) | binding signal (ELF4): 1.05 fold enrichment (6-mer frequency, TF over GST control) | binding signal (ELK4): 1.14 fold enrichment (6-mer frequency, TF over GST control) | binding signal (ETV2): 1.26 fold enrichment (6-mer frequency, TF over GST control) | binding signal (ELF3): 1.19 fold enrichment (6-mer frequency, TF over GST control) | binding signal (CRX): 1.42 fold enrichment (6-mer frequency, TF over GST control) | binding signal (ETV1): 1.13 fold enrichment (6-mer frequency, TF over GST control)

Reference: publication PMC7862700, “An all-to-all approach to the identification of sequence-specific readers for epigenetic DNA modifications on cytosine”
